Results published in the supplement of paper PMC12350171.
Where a name gives a salt, the structure may show the parent alone.

Assays:
Settings in all cases: 20 µM
[1] = tested on: Salmonella enterica typhimurium; experiment: growth AUC normalised to DMSO control (fraction of control); higher = less growth inhibition, active = hit call of the paper
Summary of the method: (§1)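 After two anaerobic passages, pathogens were added at a starting OD578 of 0.01 to pre-reduced mGAM plates holding compound at 20 μM with 1% DMSO; hemin and NAD were supplemented for Haemophilus parainfluenzae. Sealed with breathable membranes, plates were read at OD578 hourly for 24 h, in three biological replicates. The trapezoidal rule, applied up to the exponential-to-stationary transition, gave the growth-curve AUC, which was normalised to DMSO controls on the same plate.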

Shigella flexneri = experiment: as above
Summary of the method: as §1

Vibrio cholerae = experiment: as above
Summary of the method: as §1

[2] = tested on: Yersinia pseudotuberculosis; experiment: as above
Summary of the method: as §1

P. vulgatus RND KO = experiment: growth AUC normalised to DMSO control (median) (fraction of control); higher = less growth inhibition, active = hit call of the paper
Summary of the method: (§2)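 After two overnight anaerobic passages, strains were inoculated at OD578 0.01 into mGAM in 96-well plates containing approved-drug library compounds at 20 μM and 1% DMSO. Growth was followed by reading OD578 hourly for 24 h within an anaerobic incubator. Area under the curve, taken by the trapezoidal rule up to the start of stationary phase, was normalised to same-plate vehicle wells, and the median of three biological replicates is listed.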

P. vulgatus WT = experiment: as above
Summary of the method: as §2

[3] = tested on: S. enterica typhimurium WT; experiment: as above
Summary of the method: as §2

[4] = tested on: S. enterica typhimurium tolC KO; experiment: as above
Summary of the method: as §2

Measured: growth AUC normalised to DMSO control
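Throughout, for growth AUC normalised to DMSO control (median): active when median AUC fell below 0.1.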

CCN[C@H]1C[C@H](C)S(=O)(=O)c2sc(S(N)(=O)=O)cc21 [Dorzolamide hydrochloride]
inactive: [1] 1.02 | Shigella flexneri 1.04 | Vibrio cholerae 1.04 | [2] 1.03 | P. vulgatus RND KO 1.05 | P. vulgatus WT 1.05 | [3] 1 | [4] 1.01

CN(N=O)C(=O)N[C@H]1C(O)O[C@H](CO)[C@@H](O)[C@@H]1O (mixture of isomers) [Streptozotocin]
inactive: [3] 0.725 | [4] 0.694
active: [1] 0.659 | Shigella flexneri 0.0254 | Vibrio cholerae 0.141 | [2] 0.0388 | P. vulgatus RND KO 0.0955 | P. vulgatus WT 0.0778

CCCCc1nc(Cl)c(CO)n1Cc1ccc(-c2ccccc2-c2nnn[nH]2)cc1 [Losartan]
inactive: [1] 1.03 | Shigella flexneri 1.03 | Vibrio cholerae 1.04 | [2] 1.02 | P. vulgatus RND KO 0.974 | P. vulgatus WT 0.977 | [3] 1 | [4] 0.995

O=C(OCCOCCO)c1ccccc1Nc1cccc(C(F)(F)F)c1 [Etofenamate]
inactive: [1] 1.01 | Shigella flexneri 0.979 | Vibrio cholerae 0.977 | [2] 0.991 | P. vulgatus RND KO 0.832 | P. vulgatus WT 0.909 | [3] 1 | [4] 0.858

C=CC1=C(C(=O)O)N2C(=O)[C@@H](NC(=O)/C(=N\OCC(=O)O)c3csc(N)n3)[C@H]2SC1 [Cefixime]
active: [1] 0.00409 | Shigella flexneri 0.0268 | Vibrio cholerae 0.0803 | [2] 0.0395 | P. vulgatus RND KO 0.0155 | P. vulgatus WT 0.0102 | [3] 0.012 | [4] 0.00361

Fc1ccc(C(c2ccc(F)cc2)N2CCN(C/C=C/c3ccccc3)CC2)cc1 [Flunarizine dihydrochloride]
inactive: [1] 1.04 | Shigella flexneri 1.04 | Vibrio cholerae 1.01 | [2] 1.02 | P. vulgatus RND KO 1.01 | P. vulgatus WT 1.03 | [3] 1.02 | [4] 0.987

CCc1ccc(CCOc2ccc(CC3SC(=O)NC3=O)cc2)nc1 (configuration not stated) [Pioglitazone]
inactive: [1] 0.967 | Shigella flexneri 0.958 | Vibrio cholerae 0.911 | [2] 0.922 | P. vulgatus RND KO 0.994 | P. vulgatus WT 0.992 | [3] 0.996 | [4] 0.993

Clc1ccc(CO/N=C(\Cn2ccnc2)c2ccc(Cl)cc2Cl)c(Cl)c1 [Oxiconazole nitrate]
inactive: [1] 1.02 | Shigella flexneri 1.04 | Vibrio cholerae 1.05 | [2] 0.983 | P. vulgatus RND KO 1.01 | P. vulgatus WT 1.04 | [3] 1 | [4] 0.909

COc1cc2ncnc(Nc3ccc(F)c(Cl)c3)c2cc1OCCCN1CCOCC1 [Gefitinib]
inactive: [1] 1.01 | Shigella flexneri 1.02 | Vibrio cholerae 1 | [2] 0.983 | P. vulgatus RND KO 1.07 | P. vulgatus WT 1.07 | [3] 1.01 | [4] 0.928

CCCOc1cc(N)ccc1C(=O)OCCN(CC)CC [Propoxycaine hydrochloride]
inactive: [1] 1.02 | Shigella flexneri 1.04 | Vibrio cholerae 1.07 | [2] 1.02 | P. vulgatus RND KO 1.01 | P. vulgatus WT 1.05 | [3] 0.997 | [4] 0.996

N=c1nc(N2CCCCC2)cc(N)n1O [Minoxidil]
inactive: [1] 1 | Shigella flexneri 1.03 | Vibrio cholerae 1.01 | [2] 0.974 | P. vulgatus RND KO 0.992 | P. vulgatus WT 1.01 | [3] 0.981 | [4] 1.01

CNCCCC1c2ccccc2C=Cc2ccccc21 [Protriptyline hydrochloride]
inactive: [1] 0.973 | Shigella flexneri 1 | Vibrio cholerae 0.997 | [2] 1 | P. vulgatus RND KO 0.913 | P. vulgatus WT 0.882 | [3] 0.996 | [4] 0.951

CC1(C)S[C@@H]2[C@H](NC(=O)[C@H](C(=O)O)c3ccsc3)C(=O)N2[C@H]1C(=O)O [Ticarcillin sodium]
active: [1] 0.00595 | Shigella flexneri 0.178 | Vibrio cholerae 0.116 | [2] 0.0593 | P. vulgatus RND KO 0.00834 | P. vulgatus WT 0.0131 | [3] 0.00844 | [4] 0.0028

C#C[C@]1(O)CC[C@H]2[C@@H]3CCc4cc(OC)ccc4[C@H]3CC[C@@]21C [Mestranol]
inactive: [1] 0.987 | Shigella flexneri 1.01 | Vibrio cholerae 1.01 | [2] 1.01 | P. vulgatus RND KO 0.968 | P. vulgatus WT 0.96 | [3] 0.999 | [4] 0.988

Cc1cn[nH]c1 [Fomepizole]
inactive: [1] 0.996 | Shigella flexneri 0.992 | Vibrio cholerae 0.977 | [2] 0.996 | P. vulgatus RND KO 0.978 | P. vulgatus WT 0.985 | [3] 0.993 | [4] 0.997

CN(C)c1ccc(O)c2c1C[C@H]1C[C@H]3[C@H](N(C)C)C(=O)C(C(N)=O)=C(O)[C@@]3(O)C(=O)C1=C2O [Minocycline hydrochloride]
active: [1] 0.00774 | Shigella flexneri 0.0229 | Vibrio cholerae 0.0305 | [2] 0.0367 | P. vulgatus RND KO 0.0156 | P. vulgatus WT 0.0185 | [3] 0.0116 | [4] 0.00184

CCCNC(C)C(=O)Nc1c(C)csc1C(=O)OC (configuration not stated) [Articaine hydrochloride]
inactive: [1] 0.949 | Shigella flexneri 1.03 | Vibrio cholerae 1.08 | [2] 1.03 | P. vulgatus RND KO 1.04 | P. vulgatus WT 1.06 | [3] 1.01 | [4] 0.997

CCCCOC(=O)c1ccc(N)cc1 [Butamben]
inactive: [1] 0.994 | Shigella flexneri 0.995 | Vibrio cholerae 0.989 | [2] 0.937 | P. vulgatus RND KO 1.03 | P. vulgatus WT 1.03 | [3] 0.998 | [4] 1.01

COc1ccc(CC2c3cc(OC)c(OC)cc3CC[N+]2(C)CCC(=O)OCCCCCOC(=O)CC[N+]2(C)CCc3cc(OC)c(OC)cc3C2Cc2ccc(OC)c(OC)c2)cc1OC (configuration not stated) [Atracurium besylate]
inactive: [1] 1 | Shigella flexneri 1.05 | Vibrio cholerae 1.01 | [2] 1 | P. vulgatus RND KO 1.04 | P. vulgatus WT 1.04 | [3] 0.983 | [4] 1.01

O=C1c2c(O)cccc2Cc2cccc(O)c21 [Anthralin]
inactive: [1] 1.02 | Shigella flexneri 0.987 | Vibrio cholerae 1.03 | [2] 1.02 | P. vulgatus RND KO 0.861 | P. vulgatus WT 0.834 | [3] 0.989 | [4] 0.985

Cc1c(-c2ccccc2)oc2c(C(=O)OCCN3CCCCC3)cccc2c1=O [Flavoxate hydrochloride]
inactive: [1] 1 | Shigella flexneri 1.02 | Vibrio cholerae 1.01 | [2] 0.984 | P. vulgatus RND KO 1.06 | P. vulgatus WT 1.1 | [3] 1.02 | [4] 0.952

CC[C@H]1OC(=O)[C@H](C)[C@@H](O[C@H]2C[C@@](C)(OC)[C@@H](O)[C@H](C)O2)[C@H](C)[C@@H](O[C@@H]2O[C@H](C)C[C@H](N(C)C)[C@H]2O)[C@](C)(O)C[C@@H](C)/C(=N\OCOCCOC)[C@H](C)[C@@H](O)[C@]1(C)O [Roxithromycin]
active: [1] 0.84 | Shigella flexneri 0.82 | Vibrio cholerae 0.0242 | P. vulgatus RND KO 0.0176 | P. vulgatus WT 0.0119 | [4] 0.0779
inactive: [2] 0.954 | [3] 0.899

CN(C)C(=O)C(CCN1CCC(O)(c2ccc(Cl)cc2)CC1)(c1ccccc1)c1ccccc1 [Loperamide hydrochloride]
inactive: [1] 0.997 | Shigella flexneri 0.972 | Vibrio cholerae 0.981 | [2] 0.988 | P. vulgatus RND KO 1 | P. vulgatus WT 1.01 | [3] 1 | [4] 0.987

C[C@@H]1CN(c2c(F)c(N)c3c(=O)c(C(=O)O)cn(C4CC4)c3c2F)C[C@H](C)N1 [Sparfloxacin]
active: [1] 0.00775 | Shigella flexneri 0.047 | Vibrio cholerae 0.0469 | [2] 0.0357 | P. vulgatus RND KO 0.0205 | P. vulgatus WT 0.0159 | [3] 0.0129 | [4] 0.00501

CCCCC1C(=O)N(c2ccccc2)N(c2ccc(O)cc2)C1=O (configuration not stated) [Oxyphenbutazone]
inactive: [1] 0.996 | Shigella flexneri 1.04 | Vibrio cholerae 1.03 | [2] 1 | P. vulgatus RND KO 1.03 | P. vulgatus WT 1.06 | [3] 1.01 | [4] 1.01

COc1ccc2cc([C@@H](C)C(=O)O)ccc2c1 [(R) Naproxen sodium salt]
inactive: [1] 1.02 | Shigella flexneri 1.08 | Vibrio cholerae 1.06 | [2] 1.03 | P. vulgatus RND KO 1.06 | P. vulgatus WT 1.07 | [3] 1 | [4] 1.02

Cc1c(NC(C)C)c(=O)n(-c2ccccc2)n1C [Isopyrin hydrochloride]
inactive: [1] 1.02 | Shigella flexneri 1.01 | Vibrio cholerae 1.02 | [2] 0.982 | P. vulgatus RND KO 1.02 | P. vulgatus WT 1.06 | [3] 1 | [4] 1.01

CCCCNc1ccc(C(=O)OCCOCCOCCOCCOCCOCCOCCOCCOCCOC)cc1 [Benzonatate]
inactive: [1] 1.01 | Shigella flexneri 0.993 | Vibrio cholerae 0.996 | [2] 0.989 | P. vulgatus RND KO 1.01 | P. vulgatus WT 0.954 | [3] 1 | [4] 1

Clc1ccccc1CN1CCc2sccc2C1 [Ticlopidine hydrochloride]
inactive: [1] 0.975 | Shigella flexneri 0.988 | Vibrio cholerae 0.947 | [2] 1.01 | P. vulgatus RND KO 0.986 | P. vulgatus WT 0.997 | [3] 0.967 | [4] 0.973
